Screening results (PubChem)
KCNH2 WT inh = blocks the wildtype human KCNH2 potassium channel. Q12809. U2OS, BacMam KCNH2, thallium flux FluxOr; hits give low values. activity change, % at 1.84 µM. 0.37% of 340,000 active. AID 720551;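 active = maximum activity change below -70%; inconclusive = maximum activity change between -70% and -50%; inactive = maximum activity change above -50%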; also: % is scaled to controls: 0 for no effect and ±100 for the full control effect
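U2OS cells transduced with wild-type KCNH2 virus are loaded with FluxOr dye for 45 min, and thallium flux is measured in kinetic reads before and after stimulation buffer. Rate constants are normalized to DMSO controls.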
BCR signal inh = chronic active BCR signaling inhibition. ABC-DLBCL IkBa-CBG/CBR reporter, luminescence ratio, 4 h. Potency, µM (highest dose often 46.1 µM), without a hit: at the highest dose activity change, negative = inhibition, usual class: inhibitors. 0.05% of 340,000 active. AID 493014; active = well fitted inhibition curve with a large enough effect in the signal ratio, with a control signal flat, not every such curve was filed as active; inconclusive = small, poorly fitted or top-dose-only effect, or effect the other way, or a change in a side signal; the % refers to the signal ratio;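 also: potency is read from the fitted curve at half-maximal effect; plate controls were basal doxycycline-induced cells for no effect and cells given 10 µM MG132 for full effect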
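TMD8 human ABC-DLBCL cells with doxycycline-inducible IκBα–green luciferase fusion and unfused red luciferase, in 0.5% FBS medium; compounds up to 46 uM, 4 h at 37C. Green/red luminescence ratio, filter-overlap corrected, fitted to concentration-response curves.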
LDHA block = blocks human lactate dehydrogenase A; purified LDHA, NADH/diaphorase-resazurin fluorescence; hits give low values; activity change, % (values are at about 110 or 230 µM); 0.15% of 480,000 active; AID 1347041; in the data active = activity change below about -30%; inconclusive = mostly about -25% to -30%;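 also: plate controls were DMSO wells for no effect and wells without enzyme for full effect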
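Resorufin fluorescence (ex540/em590), read at 0 and 20 min after diaphorase/resazurin addition, reports the NADH left after a 5 min room-temperature reaction of 2 nM human LDH5 with 0.06 mM NADH and 0.2 mM pyruvate.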
ClpP mod = qHTS Assay for Activators of ClpP. purified B. subtilis ClpP, FRET peptide cleavage, 20 min. AID 651965, 2013. Potency, µM (doses to about 57.5 µM), for the others: top-dose activity change, negative = active. 1.9% of 340,000 active; active = well fitted falling curve with a large enough effect; inconclusive = small, poorly fitted or top-dose-only effect; inactive = no such curve, though single readings can be large or run the other way; also: potency is read from the fitted curve at half-maximal effect; the source files actives as falling curves though it sought activators and does not explain the sign; nearly all actives have a fitted effect of over 65% in size
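Purified B. subtilis ClpP, 10 microg/mL final in Tris/HCl pH8 with KCl, BSA, glycerol and Tween-20, cleaved an Abz/nitrotyrosine-quenched decapeptide. Fluorescence (ex 320, em 430) was read at 0 and 20 min at room temperature. Delta was normalized to 5.8 microM ADEP and DMSO/no-enzyme controls.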
12-LOX inh = blocks human arachidonate 12S-lipoxygenase. P18054. purified 12hLO, xylenol orange hydroperoxide absorbance. Potency, µM (highest dose often 108 µM), for inactives: at the top dose activity change, negative = inhibition, most hits filed as inhibitors. 1.1% of 580,000 active; active = well fitted inhibition curve with a large enough effect; inconclusive = small, poorly fitted or top-dose-only effect, or another doubt; inactive = no such curve, though single readings can be large or run the other way; also: potency is read from the fitted curve at half-maximal effect; % is scaled to controls: 0 for no effect and ±100 for the full control effect
Target sequence (P18054 whole entry, looked up): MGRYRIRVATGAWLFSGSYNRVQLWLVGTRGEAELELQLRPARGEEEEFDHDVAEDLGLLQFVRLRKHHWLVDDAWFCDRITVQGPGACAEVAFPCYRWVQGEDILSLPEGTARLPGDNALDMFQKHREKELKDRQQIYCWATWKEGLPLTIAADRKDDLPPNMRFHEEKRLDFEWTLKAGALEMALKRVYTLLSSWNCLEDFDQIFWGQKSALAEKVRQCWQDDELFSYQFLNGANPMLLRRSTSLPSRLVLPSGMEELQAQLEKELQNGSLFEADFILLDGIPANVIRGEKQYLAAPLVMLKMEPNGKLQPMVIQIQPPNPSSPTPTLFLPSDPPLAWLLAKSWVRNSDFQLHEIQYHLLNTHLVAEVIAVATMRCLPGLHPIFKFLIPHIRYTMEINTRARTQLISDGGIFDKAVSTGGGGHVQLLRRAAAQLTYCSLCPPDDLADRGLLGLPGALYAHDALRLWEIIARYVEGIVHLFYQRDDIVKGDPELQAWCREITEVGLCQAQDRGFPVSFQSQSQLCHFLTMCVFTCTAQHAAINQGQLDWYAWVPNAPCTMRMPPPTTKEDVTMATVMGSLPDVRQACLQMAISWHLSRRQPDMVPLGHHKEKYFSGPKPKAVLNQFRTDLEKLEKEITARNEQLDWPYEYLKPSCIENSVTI
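Purified human 12hLO (150 nM final) in 25 mM Hepes, 0.01% Triton X-100, pH 7.0 was preincubated 15 min at room temperature with compound. Then 40 uM arachidonic acid was added, 30 min. Hydroperoxide was read by Fe-XO absorbance ratio 573/405 nm.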
KCNH2 3.1 block = inhibitors of human KCNH2 3.1 potassium channel isoform; U2OS KCNH2 3.1, thallium flux FluxOr; hits give low values; activity change, % (tested at about 1.8 µM); 0.95% of 340,000 active;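 active = maximum activity change below -70%; inconclusive = maximum activity change from -70% to -50%; inactive = maximum activity change above -50%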;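 also: thallium influx rate constant from kinetic fluorescence after stimulation buffer; % is scaled to controls: 0 for no effect and ±100 for the full control effect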
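Kinetic fluorescence (2 min after stimulation buffer) measures Tl+ influx through KCNH2 3.1 expressed by viral transduction in U2OS cells; the rate constant is normalized against DMSO controls serving as positive and negative references.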
Active calls of the source: *; ? = inconclusive; . = not tested or not shown; ! = not confirmed by another sample; [ ] = another dose, or the depositor's remark. A selection: hits, their analogues and other compounds. The true share with any hit is near 3%.

SMILES	KCNH2 WT inh	BCR signal inh	LDHA block	ClpP mod	12-LOX inh	KCNH2 3.1 block
CSc1ccc(C2CC(=O)Nc3nc(N)sc32)cc1 (stereo not given)	.	.	88	.	25µM*	.
O=C(Cn1c2[n+](c3ccccc31)CC(O)CS2)c1ccccc1 (stereo not given)	1	0%	-6	3.2µM*	-11%	1
Cc1ccc(C)c(C(=O)NC(C)C2CC3CCC2C3)c1 (stereo not given)	.	.	3	.	-22%	.
CN(CC(=O)NC(C)(C)C)C(=O)/C=C/c1ccc(C#N)cc1	.	.	4	.	15%	.
Cc1ccc2oc(C(=O)N(Cc3ccc(Cl)cc3)Cc3ccco3)cc(=O)c2c1	.	.	7	.	?	.
CCc1c(C)sc(NC(=O)C2CC3CCC2C3)c1C#N (stereo not given)	.	.	-3	.	16µM*	.
COC(=O)c1sc(-c2ccccc2)cc1NC(=O)Nc1ccc(Cl)cc1	.	.	-5	18µM*	-14%	.
Cc1cccc(OCC(O)CN2CCCN(c3ccc(C(F)(F)F)cn3)CC2)c1 (stereo not given)	.	.	0	.	13µM*	.
CC(NC(=O)c1cc(C2CC2)nc2ccccc12)c1ccccc1 (stereo not given)	.	.	-4	.	?	.
Cn1c2ccccc2c2ncn(CCCN3CCOCC3)c(=O)c21	-5	6%	0	25µM*	0%	1
O=C(NCc1c(F)cccc1F)c1cc(COc2c(F)cccc2F)on1	-6	?	2	.	2%	.
N#Cc1c(SCC(=O)Nc2nccs2)sc2c(O)cc(=O)[nH]c12	1	?	1	0%	?	0
Cc1ccc(S(=O)(=O)c2c(N)n(CCN3CCOCC3)c3nc4ccccc4nc23)cc1C	-1	1%	-7	28µM*	-8%	2
O=C(COc1ccccc1)N1CCN(S(=O)(=O)Cc2ccccc2)CC1	-269*	-1%	-4	1%	11%	-9
CSc1ccccc1NC(=O)COC(=O)Cc1ccsc1	1	-1%	0	2%	?	-97*
N#C/C(=C/c1cn(-c2ccccc2)nc1-c1cccc(OCc2ccc(F)cc2)c1)C(=O)NCCCn1ccnc1	-25	-10%	-11	?	-6%	-92*
Cc1ccc2nc(N3C(=O)C(O)=C(C(=O)c4ccc(C)o4)C3c3ccco3)sc2c1 (stereo not given)	-1	4%	-15	0%	0.56µM*	4
O=C(COC(=O)c1cc2ccccc2oc1=O)Nc1cccc2ccccc12	.	.	2	.	?	.
O=C(CSc1nnc(-c2cccc([S+](=O)([O-])NC3CCCC3)c2)n1-c1ccc(F)cc1)Nc1ccc(C(=O)O)cc1	.	.	4	.	.	.
O=C(COC(=O)c1cnccn1)Nc1ncc(C(F)(F)F)cc1Cl	-1	-1%	-1	2%	5µM*	-3
O=C(O)CN1C(=O)c2cccc3cccc(c23)C1=O	.	.	.	.	-1%[176 µM]	.
O=[N+]([O-])c1cccc(OCCCN2CCC(Cc3ccccc3)CC2)c1	-86*	.	-6	.	0.5µM*	-88*
CC(C)c1ccc(COc2ccc(C(=O)N3CCOCC3)cc2)cc1	-6	-1%	3	0%	-11%	1
COc1ccc(Cl)cc1NC(=O)c1ccc2c(SCC(=O)O)c3c(nc2c1)CCCC3	-22	?	-2	2%	-27%	-2
COc1ccccc1NC(=O)CN1CCN(CC(=O)Nc2ccc(F)cc2)CC1	-36	?	-3	-3%	15%	?
N=c1c(C(=O)NCc2ccco2)cc2c(=O)n3ccccc3nc2n1Cc1ccc(Cl)cc1	-44	0%	-11	?	?	-80*
O=C(O)CCc1ccc(-c2ccc(Br)cc2)n1CC(=O)O	-10	11%	-3	-9%	?	6
COc1cc(C2NC(=O)N(C)C(C)=C2C(=O)OC2CCCC2)cc(Br)c1O (stereo not given)	.	.	-3	.	?	.
Cc1ccc2[nH]c(-c3cccc(F)c3)cc(=O)c2c1	-8	?	1	4%	10%	-6
